Shiga toxin inh = inhibitors of Shiga toxin in Vero cells | Vero cells, Shiga toxin protein synthesis inhibition reporter | inhibition, % at 38.7 µM | actives 9.2% (n = 290,000) | AID 2315; in the data active means inhibition mostly above about 28%, no sharp cut-off; inactive means mostly below about 43%; further: 0% is about no effect
FBPA Giardia inh = blocks Giardia fructose-bisphosphate aldolase activity; A8B2U2; purified Giardia FBPA; Potency, µM (highest dose often 59.6 µM), inactives show at the highest dose activity, negative = inhibition, hits mostly inhibitors; actives 0.71% (n = 290,000); AID 2451; further: potency means the concentration at half of the fitted maximal effect; on the % scale 0 is the no-effect control and ±100 the full control effect; nearly all actives have a fitted effect of over 55% in size
Target sequence (A8B2U2 whole entry, looked up): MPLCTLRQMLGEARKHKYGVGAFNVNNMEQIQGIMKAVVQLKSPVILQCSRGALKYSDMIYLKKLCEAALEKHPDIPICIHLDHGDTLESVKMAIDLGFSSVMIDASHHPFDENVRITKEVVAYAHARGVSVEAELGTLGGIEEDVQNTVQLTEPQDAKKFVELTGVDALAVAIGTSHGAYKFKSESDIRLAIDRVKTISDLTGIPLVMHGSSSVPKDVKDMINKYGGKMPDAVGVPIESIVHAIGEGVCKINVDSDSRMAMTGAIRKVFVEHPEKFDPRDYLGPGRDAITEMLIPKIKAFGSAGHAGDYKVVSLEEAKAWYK
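Giardia FBPA (40 nM reagent) was preincubated 10 min at RT with compound (up to 57.5 uM final), then substrate plus GAPDH/TPI/NAD/arsenate coupling system with diaphorase/resazurin was added; resorufin fluorescence (525/598 nm) was read after 20 min.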
LmPK inh = LmPK (Leishmania mexicana) enzyme inhibition; Q27686; purified LmPK, Kinase-Glo ATP luminescence, 1 h; Potency, µM (series often up to 57.5 µM), inactives show top-dose activity change, negative = inhibition, most hits filed as inhibitors; actives 0.37% (n = 290,000); AID 1721; further: potency means the concentration at half of the fitted maximal effect; on the % scale 0 is the no-effect control and ±100 the full control effect
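ATP generated from ADP (0.1 mM) and PEP (0.5 mM) by 0.1 nM LmPK over 1 h at room temperature (pH 7.2 imidazole buffer) was detected by coupled luciferase luminescence. Values were normalized to uninhibited and no-enzyme wells.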
Tb PYK inh = T. brucei pyruvate kinase inhibition. Q57TT1. TbPYK enzyme, Kinase-Glo Plus ATP luminescence, 45 min. Potency, µM (highest dose often 76.8 µM), for inactives: top-dose activity, negative = inhibition, actives largely listed as inhibitors. actives 0.12% (n = 410,000). AID 624173; further: potency means the concentration at half of the fitted maximal effect; on the % scale 0 is the no-effect control and ±100 the full control effect; nearly all actives have a fitted effect of over 50% in size
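In this concentration-response screen, enzyme-free wells defined baseline while DMSO plates tracked drift. Each reaction combined TbPYK, substrate, compound and 130 uM ADP for 45 min at room temperature. Kinase-Glo Plus luminescence gave the signal.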
CHX counter = affects cycloheximide protein synthesis inhibition readout, counter-screen | cell reporter, cycloheximide protein synthesis inhibition counterscreen | max response, % | actives 12% (n = 300,000) | AID 2314; in the data active means max response mostly above about 13%, no sharp cut-off; inactive means mostly below about 14%; further: read at 38.3 µM for the half of the compounds with a filed dose; 0% is about no effect
RE007 growth inh = less growth of the S. pombe RE007 Vpr strain. S. pombe RE007 Vpr strain, BacTiter-Glo ATP luminescence, 24 h. Potency, µM (top dose mostly 92.2 µM), for inactives: at the highest dose activity change, negative = less growth, most hits filed as inhibitors. actives 0.21% (n = 360,000). AID 651644; active means well fitted falling curve with a large enough effect; inconclusive means small, poorly fitted or top-dose-only effect; inactive means no such curve, though single readings can be large or run the other way; further: potency means the concentration at half of the fitted maximal effect; on the % scale 0 is the no-effect control and ±100 the full control effect; nearly all actives have a fitted effect of over 50% in size
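Fission yeast strain RE007, carrying one chromosomally integrated HIV-1 vpr copy, was seeded at OD 0.01 in PMG+AL medium with 23 nL pinned compound. After 24 h at 30 °C and 99% humidity, viability was read by BacTiter-Glo luminescence.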
* = called active by the depositor; i = inactive; ? = inconclusive; / = no result shown; + = active, no number; [ ] = dose if it differs, or a comment. The sample as a whole holds a higher share of hits than the screen did. Unless noted, the call rests on the fitted dose curve; in most records, active means well fitted curve in the direction sought with a large enough effect; inconclusive means small, poorly fitted or top-dose-only effect, or another doubt; inactive means no such curve, though single readings can be large; an effect the other way counts as inactive or inconclusive.

SMILES	Shiga toxin inh	FBPA Giardia inh	LmPK inh	Tb PYK inh	CHX counter	RE007 growth inh
CC1CN(C(=O)N2CCC(C(=O)NCc3ccccc3F)CC2)c2cc(Cl)ccc2O1 (centres undefined)	/	/	/	1%	/	/
CC(C)[C@H](NC(=O)c1ccco1)C(=O)OCC(=O)c1ccc2c(c1)NC(=O)CO2	-1	2%	1%	-1%	1	0%
CCn1cc([N+](=O)[O-])c(C(=O)Nc2nc3ccc(OC)cc3s2)n1	41	18%	1%	3%	15*	-5%
Cc1cccc(C(=O)NCC(c2ccc3c(c2)OCO3)N2CCOCC2)c1 (centres undefined)	/	/	/	0%	/	/
COc1cccc(CNC(=O)c2ccc(C3SCCS3)cc2)c1	32	/	-1%	4%	26*	12%
COc1ccc(OC)c(N/C(C)=C/C(=O)c2ccccc2)c1	27*	-13%	0%	-6%	91*	6%
COc1ccc2nc(/N=C\N(C)C)sc2c1	20	?	-12%	-11%	16	-8%
COc1cccc(OC)c1C(=O)Nc1nc(-c2ccccc2)cs1	/	5%	7%	-6%	4	-20%
COc1ccc2c(c1OC)C(=O)N1c3ccccc3SC21 (centres undefined)	54*	20%	-4%	-20%	35*	-3%
CC(C)(CO)CNC(=O)CCc1nnc(C2(c3ccc(Cl)cc3)CCC2)o1	11	-2%	8%	3%	4	15%
O=C(Nc1cccc(F)c1)c1ccc(-c2ccccc2)s1	/	/	/	-3%	/	/
CC1CN(c2ccccc2)CCN1C(=O)c1cc(COc2c(F)cccc2F)on1 (centres undefined)	38	-6%	9%	-7%	-2	6%
O=[N+]([O-])c1ccccc1-c1ccc(C(=S)N2CCCC2)o1	97*	16µM*	-9%	?	44*	-5%
CCSc1nc(N)nc(-c2cccs2)c1C#N	68*	1%	2%	-11%	31*	?
C=CCn1c(C)cc(C(=O)COc2ncnc3sccc23)c1C	120	-7%	-3%	-1%	40*	10%
Cc1ccc(OCCOc2ccc(Cl)cc2Cl)c([N+](=O)[O-])n1	106*	2%	4%	-4%	52*	0%
COC(=O)c1cnn(-c2nc(-c3ccccc3)cs2)c1N	40*	-1%	-5%	-2%	42*	2%
COc1cccc(NC(=O)/C=C\c2ccc(Cl)cc2)c1	/	-15%	/	/	/	/
O=C(COc1ccccc1Cl)Nc1ccc(NC(=O)c2ccco2)cc1	-4	3%	0%	0%	-3	6%
C=CCn1c(C)cc(-c2csc(NCC)n2)c1C	89*	?	-3%	2%	43*	-33%
Fc1ccc(-n2cc(CNCCc3cccnc3)c(-c3ccccc3Cl)n2)cc1	-19	0%	0%	1%	4	-6%
COc1ccc(-c2nc3c(c4c2C[C@H](c2ccccc2)OC4)CN(C(=O)Cc2cccs2)CC3)c(C)c1	/	11%[12.9 µM]	-9%[11.5 µM]	/	/	/
Cc1ccc(NC(=O)C/C(N)=N/OC(=O)Nc2cccc(C)c2)cc1	/	/	/	3%	/	-7%
O=C(COC(=O)c1ccccc1Br)NCCC1=CCCCC1	75*	5%	6%	1%	29*	16%
CCOC(=O)C1=C(N)OC2=C(C(=O)CC(C)(C)C2)C1c1ccc(C)s1 (centres undefined)	89*	-1%	1%	-1%	26*	26%
SMILES	Shiga toxin inh	FBPA Giardia inh	LmPK inh	Tb PYK inh	CHX counter	RE007 growth inh
O=C(/C=C/c1ccco1)Oc1cc(Br)cc(/C=N/NC(=O)c2ccccc2O)c1	22	-8%	6%	2%	39*	-28%
Cc1ccn(CCC(=O)Nc2ccc3c(c2)OCO3)n1	73*	/	4%	-1%	24*	-7%
O=C(CSc1nnc(-c2ccccc2)c(-c2ccccc2)n1)NC1CCCC1	/	/	/	-2%[15.4 µM]	/	/
Cc1cc(N/C=C/C(=O)c2ccccc2)ccc1Br	56*	0%	-9%	-3%	37*	4%
C(=C/c1nccc2c1[nH]c1ccccc12)/c1ccc2c(c1)OCO2	40*	-9%	-9%	-5%	37	39%
O=C1CC2(CCCCC2)CC(=O)N1CCc1ccccc1	/	/	/	13%	/	12%
CCOc1ccc(C(=O)NC2CC(=O)N(c3ccc(C)cc3)C2)cc1OCC (centres undefined)	/	/	/	1%	/	/
CCOC(=O)C1CCN(C(=O)c2cc(COc3ccc(OC)c4ccccc34)on2)CC1	82*	?	8%	-13%	43*	-3%
O=C(NC1CCCCC1)c1cc(-c2cccc(Cl)c2)on1	39*	4%	-4%	-2%	27*	-1%
O=C(NCCc1ccccc1)c1coc(=O)c(Br)c1	26	-3%	3%	2%	14*	-10%
C=CCN1C(=O)NC(=O)/C(=C/C=C/c2ccccc2)C1=O	37	-10%	-4%	-23%	17	23%
COc1ccc(/C=C/C(=O)Oc2cccc(/C=N/NC(=O)COc3c(C)cccc3C)c2)cc1	105*	4%	0%	2%	53*	19%
O=c1c(N2CCN(c3cccc(Cl)c3)CC2)csc2ccc(Cl)cc12	/	/	/	3%	/	/
COC(=O)N[C@H](c1ccccc1)C(C(C)=O)C(=O)OC (some centres undefined)	/	4%	/	/	/	/
Cc1cc(Cl)c2oc(C(=O)N(C)Cc3cc(C)[nH]n3)c(C)c2c1	12	/	-8%	-10%	10	2%
O=C(N/N=C/C(Br)=C/c1ccccc1)c1cc(-c2ccco2)[nH]n1	39*	-4%	2%	9%	8	-23%
C#CCSc1nc(-c2cccs2)ccc1C#N	-1	2%	1%	-1%	0	13%
O=C(Nc1ccc2oc(-c3ccccc3)nc2c1)c1ccc2ccccc2c1	/	/	/	1%	/	/
O=C(NNC(=O)c1ccccc1Br)c1cccs1	65*	3%	4%	2%	26*	-4%
CCOc1ccc(NC(=O)CCN2C(=O)c3cccc([N+](=O)[O-])c3C2=O)cc1	-7	6%	-18%	1%	-2	9%
NCCCCCCC(O)(P(=O)(O)O)P(=O)(O)O	10	2%	/	/	-5	/
Cc1ccc(N/N=C(\C#N)C(=N)N2CCCCCC2)cc1	94*	3%	-1%[11.5 µM]	2%	37*	6%
CC1CCN(C(=O)Cn2cc(SCc3ccccc3)c3ccccc32)CC1	/	/	/	18%	/	/
Oc1cccc(/C=N/NP(=S)(c2ccccc2)c2ccccc2)c1	5	3%	5%	6%	14*	7%
Cc1c(Cl)cccc1NC(=O)CCN1C(=O)C2CC=CCC2C1=O (centres undefined)	-9	/	-4%	-9%	-5	7%
Cc1ccc(-c2ccc(/C=N/O)o2)cc1[N+](=O)[O-]	61*	0%	9%	2%	35*	-26%

Compound activity (PubChem)
